This note sets out measurements from PubChem BioAssay.

Inconclusive results are not listed. For some of these results: Measured potencies and affinities stand elsewhere. The source made the active and inactive calls.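 How the source made its calls, unless noted: active means at least 20% inhibition of 6-phosphogluconate dehydrogenase activity; inactive means the rest.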 Peptide text beside a SMILES is read from it. * marks the point of attachment. For = O=C*

For assay [1], the target named is 6-phosphogluconate dehydrogenase, decarboxylating (Homo sapiens) (UniProt P52209). The assay is described as follows: 6PGD enzyme inhibitors, primary screen, biochemical, human, recombinant enzyme, NADPH absorbance (AID 1159550). As to conditions: recombinant 6PGD, NADPH absorbance 341 nm; at 10 µM; stronger effect = higher value.
Sequence of 6-phosphogluconate dehydrogenase, decarboxylating (Homo sapiens) (P52209 whole entry, looked up, the tested form may be a part): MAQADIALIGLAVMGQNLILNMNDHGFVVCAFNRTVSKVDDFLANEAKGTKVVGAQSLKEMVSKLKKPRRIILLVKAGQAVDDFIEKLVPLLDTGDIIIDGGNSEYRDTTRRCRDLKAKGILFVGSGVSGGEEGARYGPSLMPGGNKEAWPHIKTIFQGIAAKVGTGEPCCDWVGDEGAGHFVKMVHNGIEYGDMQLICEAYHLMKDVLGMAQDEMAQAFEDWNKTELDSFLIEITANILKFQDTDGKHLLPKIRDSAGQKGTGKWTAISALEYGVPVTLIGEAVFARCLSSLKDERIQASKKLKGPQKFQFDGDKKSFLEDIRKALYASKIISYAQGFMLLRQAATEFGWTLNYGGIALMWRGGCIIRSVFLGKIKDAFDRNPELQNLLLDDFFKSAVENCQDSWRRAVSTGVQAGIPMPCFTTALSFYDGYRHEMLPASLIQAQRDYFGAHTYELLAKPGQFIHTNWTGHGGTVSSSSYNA
The target of assay [2] is Mitogen-activated protein kinase 7 (Homo sapiens) (UniProt Q13164). The experiment in a line: ERK5 transactivation activators in reporter cells, primary screen, cell-based, HTS (AID 1508626;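 active means luciferase signal above three times the same-plate solvent-only control wells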;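 further: luciferase driven by Gal4-ERK5 fusion binding five Gal4 sites before minimal TATA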). As to conditions: HeLa Gal4-ERK5 transactivation, 18 h, at 5 µM, stronger effect = higher value.
Sequence of Mitogen-activated protein kinase 7 (Homo sapiens) (Q13164 whole entry, looked up, the tested form may be a part): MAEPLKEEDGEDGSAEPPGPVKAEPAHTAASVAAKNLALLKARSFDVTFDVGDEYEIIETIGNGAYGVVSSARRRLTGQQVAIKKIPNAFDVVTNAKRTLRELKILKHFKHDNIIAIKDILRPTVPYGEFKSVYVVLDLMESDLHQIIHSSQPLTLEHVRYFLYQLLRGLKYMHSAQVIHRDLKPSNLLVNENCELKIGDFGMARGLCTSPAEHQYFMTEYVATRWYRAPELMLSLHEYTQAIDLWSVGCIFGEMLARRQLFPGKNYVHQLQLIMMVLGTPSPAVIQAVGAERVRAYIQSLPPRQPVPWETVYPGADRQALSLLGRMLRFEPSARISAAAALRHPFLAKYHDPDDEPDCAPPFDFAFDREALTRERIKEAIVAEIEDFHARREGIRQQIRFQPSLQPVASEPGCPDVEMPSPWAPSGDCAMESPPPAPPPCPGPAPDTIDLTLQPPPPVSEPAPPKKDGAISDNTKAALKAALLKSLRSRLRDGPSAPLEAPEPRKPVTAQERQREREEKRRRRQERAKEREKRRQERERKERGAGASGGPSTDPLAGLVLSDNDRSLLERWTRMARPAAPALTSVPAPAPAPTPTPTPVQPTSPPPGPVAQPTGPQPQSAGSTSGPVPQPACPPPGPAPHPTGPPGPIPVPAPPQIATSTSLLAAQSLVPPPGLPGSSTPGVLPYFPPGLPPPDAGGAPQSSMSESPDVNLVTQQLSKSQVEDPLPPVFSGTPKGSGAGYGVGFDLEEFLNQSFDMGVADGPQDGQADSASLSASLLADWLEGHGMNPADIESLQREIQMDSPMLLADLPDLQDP
Assay [3] can be described thus: polyglutamine-triggered caspase-3 activation inhibitors, cell-based (AID 1583). To be noted: polyglutamine-induced caspase-3 activation, cell assay; stronger effect = higher value;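 tested at 10 µM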.
Assay [4] in a line: suppressors of polyQ aggregation in yeast, 75Q-TubU reporter (AID 1593). To be noted: Yeast 75Q polyglutamine aggregation reporter.
Assay [5] can be described thus: rescue of polyQ-huntingtin neuronal dysfunction in worms, whole organism, C. elegans mechanosensory neurons, N-terminal huntingtin (AID 1599). To be noted: touch response, stronger effect = higher value.
Assay [6] can be described thus: inhibitors of mitochondrial cytochrome c release, biochemical, purified mitochondria (AID 1603).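 Further: mouse liver mitochondria challenged with calcium chloride; signal normalized to the plate average as 100%.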 As to conditions: stronger effect = lower value.
The nature of assay [7]: inhibitors of polyQ protein aggregation (AID 1604). As to conditions: polyglutamine-induced protein aggregation inhibition assay; stronger effect = higher value; tested at 2.5 µM.
Assay [8] in a line: enhancers of glutamate uptake in motor neurons, MN-1 cell line (AID 1612).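 Further: tested at 1 µM final; 0% = mean of DMSO vehicle wells on each plate; positive means more glutamate uptake than control and negative means less.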 To be noted: MN-1 motor neuron cells, stronger effect = higher value.
The nature of assay [9]: reducers of polyQ inclusions in PC12 cells, cell-based, NGF-treated PC12, GFPQ80 (AID 1614).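 Further: lower means fewer inclusions and 0 means no inclusions at all.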 As to conditions: PC12 NGF-treated GFP-polyQ80 inclusion reduction.
Assay [10] in a line: suppressors of polyglutamine aggregation in yeast, 75Q-TubH (AID 1616). As to conditions: S. cerevisiae 75Q-TubH polyglutamine aggregation suppression; stronger effect = higher value.
The nature of assay [11]: liver-stage malaria parasite growth inhibition, primary screen, cell-based, HepG2, luciferase luminescence, HepG2 viability (AID 624349; in the data active means parasite load remaining mostly below about 12%, no sharp cut-off; inactive means mostly above about 10%;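 further: 100% = mean of DMSO negative control wells on the same plate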). To be noted: P. berghei liver stage in HepG2, luciferase luminescence, concentration not given here; parasite load remaining: stronger effect = lower value; viability: measured here: HepG2 viability without parasites.
Assay [12] in a line: protection against mutant huntingtin cytotoxicity, PC12 cells, LDH release (AID 1610). As to conditions: PC12 mutant huntingtin toxicity, final LDH at 4 uM, stronger effect = lower value.
The nature of assay [13]: Cy5 fluorescence interference with SSB-bound oligo, artefact control for HCV NS3 helicase inhibitor project, biochemical, NIH Clinical Collection, E. coli SSB (AID 743268; call rule not given here).
Assay [14] relates to Hepatitis C virus NS3 helicase. The assay is described as follows: HCV NS3 helicase inhibitors, primary screen, biochemical, fluorescence polarization, NIH Clinical Collection (AID 743270; call rule not given here). To be noted: NS3 helicase binding to Cy5-dT15 DNA, stronger effect = higher value, concentration not given here. Background: In fluorescence polarisation assays a small probe gives low polarisation when free and higher when bound to something large.

Assay [15] deals with Single-stranded DNA-binding protein (Escherichia coli (strain K12)) (UniProt P0AGE0). The assay is described as follows: E. coli SSB displacement from DNA, counter-screen for HCV NS3 helicase inhibitor project, biochemical, fluorescence polarization, NIH Clinical Collection (AID 743271; in the data active means inhibition above about 28%). To be noted: stronger effect = higher value, concentration not given here. (In general: A counterscreen serves to expose hits that act by an unwanted route or on another target.)

Assay [16] in a line: fluorescence interference in NS3h assay format, artefact control for HCV NS3 helicase inhibitor project, biochemical, NIH Clinical Collection (AID 743272; call rule not given here;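 further: HCV NS3 helicase with a Cy5 labelled single stranded DNA probe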). To be noted: fluorescence interference counterscreen, stronger effect = lower value.

As for `CCC(=O)O[C@H]1CC[C@H]2[C@@H]3CCc4cc(O)ccc4[C@H]3CC[C@]12C`, the inhibition in assay [1] was -10.1% (inactive). In assay [2], the luciferase signal was 24 AU (inactive).
In the case of `COc1cc(C/C=C/c2ccccc2)c(OC)cc1O`, the inhibition in assay [1] was 9.29% (inactive). The luciferase signal in assay [2] was 56 AU (inactive).
As to `C[C@@H]([C@H]1OC(C)(C)[C@@H](O)[C@H]1O)[C@@H]1CC[C@]2(C)C3=CC[C@H]4C(C)(C)C(=O)CC[C@]4(C)[C@H]3CC[C@@]12C`, the inhibition in assay [1] was 4.2% (inactive). Further, the luciferase signal in assay [2] was 44 AU (inactive).
On to `NC(N)=NCCC[C@@H](NC(=O)[C@@H](N)Cc1ccc(O)cc1)C(=O)O`, for which the inhibition in [3] is -8.49%; in assay [1], 7.11% (inactive). For the same compound, the score in [4] was 1.34. The same compound registered a rescue above control in assay [5] of 13.2. In addition, in assay [6], the cytochrome c release ratio was 0.94. Moreover, the inhibition of aggregation in assay [7] was found to be 77%. The glutamate uptake change in [8] came out at 17.2%. In assay [9], this compound registered an inclusion score of 2. In assay [10], this compound had an aggregation suppression score of 1.22.
With `CSCCC(NC=O)C(=O)NC(C)C(=O)O` (stereo not given), the results for the inhibition in assay [3] and in assay [1] were 3.66% and 11.9% (inactive), respectively. For the same compound, the score in [4] was 1.03. The compound further showed a rescue above control in assay [5] of 3.86. Besides, the cytochrome c release ratio in assay [6] came to 1.14. Moreover, the inhibition of aggregation in assay [7] was 81.6%. Moreover, the glutamate uptake change in assay [8] amounted to 9.47%. The compound also showed an inclusion score in [9] of 2. In assay [10], this compound registered an aggregation suppression score of 1.3.
For the compound `COc1ccc(/C=C/c2cc(O)cc(O[C@@H]3O[C@H](CO)[C@@H](O)[C@H](O)[C@H]3O)c2)cc1O`, the inhibition in [3] is 4.89%; in assay [1], -5.87% (inactive). This compound gave a score in assay [4] of 1.27. In [5], this compound registered a rescue above control of -0.21. In assay [6], the cytochrome c release ratio amounted to 0.78. The inhibition of aggregation in [7] is 12.9%. The glutamate uptake change in assay [8] is 4.82%. This compound had an inclusion score in [9] of 2. In assay [10], the aggregation suppression score was 1.41.
Take `COC(=O)C(C)c1ccc(C(=O)c2cccs2)cc1` (stereo not given): in assay [11], the parasite load remaining is 119% (inactive) and the viability turned out to be 76.5%. Further, the inhibition in assay [1] is -13.2% (inactive). Moreover, in [2], the luciferase signal was 44 AU (inactive).
As for `CC(C)=CCc1c2c(c(O)c3c(=O)c(O)c(-c4ccccc4)oc13)C=CC(C)(C)O2`, the inhibition in [1] was -4.34% (inactive). Also, the luciferase signal in assay [2] is 64 AU (inactive).
Consider `O=C(O)c1cc(O)ccc1O`, for which the inhibition was -0.2% in [3] and -15.2% (inactive) in assay [1]. The score in assay [4] was 0.92. Also, the rescue above control in [5] is -5.86. In assay [6], the cytochrome c release ratio amounted to 0.99. The inhibition of aggregation in assay [7] amounted to 72.2%. In addition, in assay [8], the glutamate uptake change was -11.6%. The same compound returned an inclusion score in [9] of 2. The compound further came in with an aggregation suppression score in assay [10] of 0.337.
Turning to `N[C@@H](CSCSC[C@H](N)C(=O)O)C(=O)O`, the inhibition in assay [1] was 6.1% (inactive). For the same compound, the luciferase signal in assay [2] was 300 AU (inactive).
The like results for `COc1ccc(C(C)=O)c(OC)c1` were, in that order, -3.95% (inactive) and 76 AU (inactive).
For `CC(C)=CCC/C(C)=C\CO` the same measures were 6.7% (inactive) and 60 AU (inactive).
Turning to `COS(C)(=O)=O`, the inhibition in assay [1] was 6.76% (inactive). The luciferase signal in assay [2] is 124 AU (inactive).
For `CC1(O)CC2C(CC1O)C2(C)C` (stereo not given) the same measures were 13.8% (inactive) and 60 AU (inactive).
For `CC(C)=CCC1=C(O)c2ccccc2C(=O)C1=O`, the results for the inhibition in assay [3] and in assay [1] were -24.2% and -1.8% (inactive), respectively. In assay [4], this compound had a score of 0.21. Further, in assay [5], the rescue above control was found to be 6.74. Besides, in [6], the cytochrome c release ratio came to 0.7. Also, the inhibition of aggregation in [7] is 77.5%. The same compound showed a normalised LDH release in [12] of 0.727. Further, the glutamate uptake change in assay [8] was -3.48%. Besides, the inclusion score in assay [9] came out at 2. The same compound yielded an aggregation suppression score in assay [10] of 0.0579. Moreover, the parasite load remaining in [11] was 85.5% (inactive). In addition, the viability in assay [11] came to 63.9%. In assay [2], the luciferase signal was 60 AU (inactive).
For `O=C(CCCCCCCCCCCCC1CCCC1)Nc1ccc(S(=O)(=O)c2ccc(NC(=O)CCCCCCCCCCCCC3CCCC3)cc2)cc1`, in [11], the parasite load remaining is 65.7% (inactive) and the viability was found to be 90.8%. Also, in assay [1], the inhibition is 6.93% (inactive). The luciferase signal in assay [2] is 32 AU (inactive).
For `CC(=O)O[C@H]1CC[C@@]2(C)C(=CC(=O)[C@H]3[C@@H]4CC[C@H]([C@H](C)CCCC(C)C)[C@@]4(C)CC[C@@H]32)C1`, the inhibition in assay [1] is -8.76% (inactive). Also, in assay [2], the luciferase signal is 76 AU (inactive).
As to `CCC(C)C(N)C(=O)N1CCCC1C(=O)NC(C(=O)O)C(C)CC` (stereo not given), the values for the inhibition in assay [3] and in assay [1] were -6.01% and -1.23% (inactive), respectively. Besides, the score in [4] amounted to 1.3. This compound showed a rescue above control in assay [5] of 1.96. Besides, the cytochrome c release ratio in assay [6] amounted to 0.74. Besides, in [7], the inhibition of aggregation amounted to 14.9%. Further, in assay [8], the glutamate uptake change amounted to 11.9%. Moreover, in [9], the inclusion score turned out to be 2. This compound also registered an aggregation suppression score in assay [10] of 1.44.
As for `CSCCC(NC=O)C(=O)NC(Cc1ccccc1)C(=O)O` (stereo not drawn) (For-Met-Phe-OH; configuration not given here), the inhibition in assay [3] is 0.6%; in assay [1], 6.92% (inactive). In addition, the score in assay [4] worked out at 1.4. In assay [5], this compound had a rescue above control of 4.29. The cytochrome c release ratio in assay [6] amounted to 1.19. Further, in [7], the inhibition of aggregation came to 59.3%. The glutamate uptake change in assay [8] amounted to 0%. In [9], this compound yielded an inclusion score of 2. In assay [10], this compound yielded an aggregation suppression score of 0.985.
`CC=C1[C@H]2C=C(C)C[C@]1(N)c1ccc(=O)[nH]c1C2`: in assay [11], the parasite load remaining is 62.9% (inactive). The viability in assay [11] is 72.6%. For the same compound, the values for the fluorescence ratio in [13] and in assay [16] were 0.99 (inactive) and 0.96 (inactive), respectively. Also, the inhibition in [14] was -2.84% (inactive); in assay [15] it was -1.97% (inactive); in assay [1], -0.222% (inactive). In addition, the luciferase signal in assay [2] is 44 AU (inactive).
On to `CCOC(=O)C(Cc1ccc(O)cc1)NC(C)=O` (stereo not given), for which the inhibition in [3] is -16.6%; in [1], -22.2% (inactive). This compound came in with a score in assay [4] of 1.58. In assay [5], the rescue above control turned out to be 3.83. Further, the cytochrome c release ratio in assay [6] was found to be 0.88. The inhibition of aggregation in [7] is -1.73%. In addition, in [8], the glutamate uptake change was -5.84%. Moreover, the inclusion score in [9] is 2. The same compound displayed an aggregation suppression score in assay [10] of 0.981. In addition, the parasite load remaining in assay [11] was 109% (inactive). The viability in assay [11] came out at 69%. Besides, in [2], the luciferase signal was 72 AU (inactive).

For orientation: inhibition means the relative decrease from the control value, in per cent. Broadly, the viability is the share of living cells, or the viability signal relative to a control.
